# Measured values published in the supplement of paper PMC10338343.
# ± gives the standard deviation.
# Tested on: MILI (PIWIL2) piRISC loaded with L1MC piRNA (26 nt)
# Test: pre-steady-state target cleavage rate (min^-1); guide: L1MC piRNA 5'p-UAACUAAAUACUAUGCAAGCUGUAGG; MIWI and MILI are mouse PIWI proteins and EfPiwi is from a freshwater sponge; tags in brackets are library labels; higher = faster piRNA-guided slicing of the target
# Conditions: auxiliary factor: 500 nM mouse GTSF1
# Description: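 Cleave-'n-Seq: a library of target RNAs (target site embedded in constant flanks, ACAGCATTCCGCGTTAGTGATATCCG... 5' flank; DNA-blocked outside the site) at 0.1 nM was incubated with 1 nM active mouse MILI or MIWI piRISC (synthetic 5'-monophosphorylated piRNA guide) with or without 500 nM mouse GTSF1 at 33 °C for 1 min to 16 h. Uncleaved targets were sequenced and normalised to non-target controls, and the pooled three trials were fitted to a burst-and-steady-state model to give the pre-steady-state cleavage rate (min^-1; k3 is constrained to at most 1e-4). Sequence is the target site only; target names encode pairing extent (gX:gY) and contiguous / 1-mismatch / 2-mismatch / bulge geometry. Fits with R² ≤ 0 are excluded.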
row,Sequence,pre-steady-state target cleavage rate
1,UCCUGGAUCAGCUUGCAUAGUAUUUGUUA,0.145 ± 0.023
2,UCCUCUUACAGCUUGCAUAGUAUUUAGUUA,0.35 ± 0.015
3,UCCUGGUAACAGCUUGCAUAGUAUUUAGUUA,0.244 ± 0.02
4,UCCUGGAUCAGCUUGCAUAGUAUUUAGUCA,0.285 ± 0.019
5,UCCUGGUACAGCAUGCAAAGUAUUUAGUUA,0.119 ± 0.014
6,UCCUGCUACAGCUUGCAAAGUAAUUAGUUA,0.124 ± 0.018
7,UCCUGGAUGUGCUUGCAUAGUAUUUAGUAUA,0.131 ± 0.019
8,UCCUGGAUCAGCUUGCAAAGUAUUUAGAUA,0.126 ± 0.018
9,UCCUGCUACUGCUUGCAUAGUUUUUAGUUA,0.0524 ± 0.011
10,UCCUGGAUGUCGUUGCAUAGUAAUAAGUUA,0.0113 ± 0.004
11,UCCUCCUACAGCUUGCAUAGUAUUUAUGUUA,0.162 ± 0.023
12,UCCUGGAUGUCCUUGCAUAGUUAUUUAGUUA,0.0103 ± 0.0056
13,UCCUGGAUGAGGUUGCAUAGUAUUUAGUAA,0.0985 ± 0.018
14,UCCUCCUACAGCUUCGUUAGUAUUUAGAAA,0.0202 ± 0.0065
15,UCCUGGAUGUCCUUGCAUAGUAAUUACUUA,0.0143 ± 0.0067
16,UCCUGCUACAGCAUGCAUAGUAUUAAGUUA,0.331 ± 0.043
17,UCCUGCUACAGCUUCCAUUGUAUUUAGUUA,0.157 ± 0.029
18,UCCUCCUACAGCAUGCAUACUAUUUAGUUA,0.0758 ± 0.011
19,UCCUCCUACAGCUUGCAUAGUAGUUAGUUA,0.192 ± 0.026
20,UCCUCCUAGAGCUAGCAUAGUAUUUAGUUA,0.218 ± 0.015
21,UCCUGGAUGUGCUUGCAUAGUUUUUAGUUA,0.0127 ± 0.0066
22,UCCUCCUACAGCUUGCUAUGUAUUUUCAAA,0.006 ± 0.0037
23,UCCUGCUACAGCUUGAAUAGUAUUUAGUUA,0.22 ± 0.013

# Same assay, conditions: auxiliary factor: none (no GTSF1)
row,Sequence,pre-steady-state target cleavage rate
1,UCCUCUUACAGCUUGCAUAGUAUUUAGUUA,0.00963 ± 0.0032
2,UCCUGGUAACAGCUUGCAUAGUAUUUAGUUA,0.016 ± 0.0044
3,UCCUGGAUCAGCUUGCAUAGUAUUUAGUCA,0.0107 ± 0.0027
4,UCCUGGUACAGCAUGCAAAGUAUUUAGUUA,0.0117 ± 0.0036
5,UCCUGCUACAGCUUGCAAAGUAAUUAGUUA,0.00266 ± 0.0025
6,UCCUGGAUCAGCUUGCAAAGUAUUUAGAUA,0.00353 ± 0.0024
7,UCCUGCUACUGCUUGCAUAGUUUUUAGUUA,0.00424 ± 0.0018
8,UCCUCCUACAGCUUGCAUAGUAUUUAUGUUA,0.00611 ± 0.0025
9,UCCUGGAUGUCCUUGCAUAGUUAUUUAGUUA,0.00393 ± 0.0027
10,UCCUGGAUGAGGUUGCAUAGUAUUUAGUAA,0.004 ± 0.0027
11,UCCUGCUACAGCAUGCAUAGUAUUAAGUUA,0.00346 ± 0.0032
12,UCCUGCUACAGCUUCCAUUGUAUUUAGUUA,0.00322 ± 0.0022
13,UCCUCCUACAGCAUGCAUACUAUUUAGUUA,0.00328 ± 0.0022
14,UCCUCCUACAGCUUGCAUAGUAGUUAGUUA,0.00325 ± 0.0032
15,UCCUCCUAGAGCUAGCAUAGUAUUUAGUUA,0.00391 ± 0.0022
16,UCCUGGAUGUGCUUGCAUAGUUUUUAGUUA,0.00796 ± 0.0026
17,UCCUGCUACAGCUUGAAUAGUAUUUAGUUA,0.00812 ± 0.002
